Screening data as filed in PubChem.
Most compounds without a hit are left out; they make up all but 2.5% or so of the library.
Cruzain inh noDet: inhibitors of Trypanosoma cruzi cruzain without detergent | P25779 | purified cruzain, Z-FR-AMC fluorescence, no detergent | Potency, µM, hits mostly inhibitors | 200,000 tested, 2.3% active | AID 1476; note: nearly all actives have a fitted effect of over 40% in size
Target sequence (P25779 123-467 limits assumed): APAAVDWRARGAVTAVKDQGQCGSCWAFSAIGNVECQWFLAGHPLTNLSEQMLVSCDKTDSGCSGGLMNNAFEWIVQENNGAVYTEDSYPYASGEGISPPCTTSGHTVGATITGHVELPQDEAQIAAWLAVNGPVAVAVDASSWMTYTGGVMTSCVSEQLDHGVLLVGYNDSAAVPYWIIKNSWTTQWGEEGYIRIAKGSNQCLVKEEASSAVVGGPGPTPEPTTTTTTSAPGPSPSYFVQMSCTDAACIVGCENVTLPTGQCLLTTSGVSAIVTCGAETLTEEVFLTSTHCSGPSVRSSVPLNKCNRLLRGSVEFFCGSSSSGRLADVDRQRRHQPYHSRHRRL
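Detergent-free condition (0.00005% Triton X-100) in acetate buffer pH 5.5 with DTT. 1.5 nM enzyme and compound were pre-mixed 15 min, then 2 uM Z-FR-AMC substrate added; reaction progress from fluorescence change between first and third reads (60 s).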
Cruzain inh Det: blocks cruzain activity in presence of Triton detergent | purified cruzain, Z-FR-AMC fluorescence, 0.01% Triton | Potency, µM, usual class: inhibitors | 200,000 tested, 0.43% active; note: nearly all actives have a fitted effect of over 40% in size
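Detergent-containing run (0.01% Triton X-100) in acetate buffer pH 5.5 with 5 mM DTT: enzyme at 1.5 nM final, 15 min compound preincubation at room temperature, then 2 uM Z-FR-AMC substrate. Activity taken as 60 s fluorescence increase at 360/450 nm.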
Of the large screens only hits and unclear results are named; the others gave an inactive call. Calls come from the whole dose curve; as a rule, active = well fitted curve in the direction sought with a large enough effect; inconclusive = small, poorly fitted or top-dose-only effect, or another doubt; inactive = no such curve, though single readings can be large; an effect the other way counts as inactive or inconclusive.

O=C(COc1ccc(Cl)cc1)N(Cc1ccco1)c1ccccn1	none
COc1ccccc1[C@@H]1C(c2cccc(Cl)c2)=NN(c2ccc(Br)cc2)[C@H]1C(=O)N1CCOC1=O	Cruzain inh noDet 8.9µM
O=C(Nc1nnc(-c2ccc(Cl)cc2)o1)NC1CCCCC1	Cruzain inh noDet 25µM
Cc1cc(O)c2c(c1O)C(=O)C(O)=C(O)C2=O	none
N#Cc1c(NCCCO)nc(-c2ccco2)c2c1CCCC2	Cruzain inh Det 16µM
COc1ccc(S(=O)(=O)N2CCC(CN3C(=O)c4cccc5cccc(c45)C3=O)CC2)cc1	Cruzain inh noDet 25µM
COc1ccc(CNC(=O)COC(=O)c2ccc3c(c2)OCCO3)cc1	none
CCOc1ccc(C(=O)NCC(=O)OCC(=O)N2CCCCC2)cc1	none
COc1ccc2c(c1)OC(=O)CC2c1ccc2c(c1)OCO2 (centres undefined)	none
Cc1ccc(C)c(CN2C(=O)C3(c4ccccc42)N(c2ccc(Cl)cc2)C(=O)CS3(=O)=O)c1 (centres undefined)	Cruzain inh noDet 3.16µM
COc1cc(OC)c(NC(=O)C2CCN(S(=O)(=O)c3c(C)noc3/C=C/c3c(C)cc(C)cc3C)CC2)cc1Cl	none
O=C(CSc1nc2c(oc3ccccc32)c(=O)n1-c1ccccc1F)Nc1ccccc1	none
COc1ccc(-n2nc(C(=O)N3CCN(c4cccc(C)c4)C(C)C3)c3c4ccccc4n(C)c3c2=O)cc1Cl (centres undefined)	none
COc1ccccc1-c1nnc(SCCOc2ccccc2C)o1	Cruzain inh noDet inconclusive
CCN[C@@H]1CN(CCCOC)S(=O)(=O)c2sc(S(N)(=O)=O)cc21	none
Cc1oc(-c2ccc(C(=O)NCc3ccccc3)cc2)nc1CS(=O)(=O)c1ccccc1	Cruzain inh noDet inconclusive
O=C(COc1ccccc1)Nc1nnc(SCc2cc(=O)n3cc(Cl)ccc3n2)s1	none
CCOC(=O)c1c(-c2ccc(OC)cc2)csc1NC(=O)CCN1C(=O)c2ccccc2C1=O	Cruzain inh noDet 15.8µM
CN1CCC[C@@H]1c1cccnc1.O=C(O)c1ccccc1O.O=C([OH2+])c1ccccc1O.O=C([OH2+])c1ccccc1O.O=C([OH2+])c1ccccc1O.[Mn]	none
CC(CC(O)C1OC1(C)C)C1CCC2(C)C3=CCC4C(C)(C)C(=O)CCC4(C)C3CC[C@@]12C (some centres undefined)	Cruzain inh noDet inconclusive
C#CCOCCOCCOCCNc1nc(N2CCN(C(=O)[C@H]([C@@H](C)CC)n3cc(CCCN=C(N)N)nn3)CC2)nc(N2CCN(C(=O)[C@H](CCCCN)n3cc(CCCC)nn3)CC2)n1	Cruzain inh noDet inconclusive, Cruzain inh Det 25µM
CNC(=O)c1ccccc1NC(=O)c1c(O)c2c([nH]c1=O)CCCC2	Cruzain inh noDet inconclusive
COc1ccc(-c2oc(NC(C)=O)c(C#N)c2-c2ccc(OC)cc2)cc1	none
CCNc1ccc(C(=O)OCC(=O)c2cc(C)n(Cc3ccc4c(c3)OCO4)c2C)cc1[N+](=O)[O-]	Cruzain inh noDet 15.8µM
COC(=O)c1ccccc1NC(=O)Cn1c(=O)n(CCCCC(=O)NCc2ccc3c(c2)OCO3)c(=O)c2ccccc21	none
Cc1ccc(C(=O)NNC(=O)CSc2nnc3c(n2)[nH]c2ccc(F)cc23)cc1	Cruzain inh noDet inconclusive
Oc1[nH]c2ccccc2c1N=NC(=S)NCCc1ccccc1	none
Cc1ccc(CN2CCSc3ccc(C(=O)NCc4ccc(OC(C)C)cc4)cc32)cc1	none
COC(=O)c1oc2ccc(Cl)cc2c1NC(C)=O	none
Cc1ccccc1CN1c2ccccc2-c2nc(SCC(=O)Nc3cc(F)ccc3F)ncc2S1(=O)=O	none
Cc1ccc(OCCCCn2nnc3sc4c(c3c2=O)CCC(C)C4)cc1 (centres undefined)	none
COc1ccc(/C=N/NC(=O)c2nn(-c3ccc(Cl)cc3)c(=O)c3c(N)scc23)cc1	Cruzain inh noDet 13µM
O=C(NC1=NCCS1)c1csc2ccccc12	Cruzain inh noDet 16µM
c1ccc2c(c1)nc(Nc1ccc3c(c1)OCO3)c1nnnn12	Cruzain inh noDet 25µM
CC(CNC(=O)c1csc2c1CCCCC2)c1ccccc1 (centres undefined)	none
CCc1cccc(CC)c1NS(=O)(=O)c1ccc2c(c1)CCN2C(=O)C1CC1	none
Cn1c(C(=O)Nc2ccc3c(c2)OCO3)cc2sccc21	Cruzain inh noDet 25µM
Cc1cc(C)cc(NC(=O)C2CCCN(c3nnc(C)c4c(C)n(-c5ccccc5)nc34)C2)c1 (centres undefined)	none
O=C(COC(=O)Cc1c(F)cccc1Cl)NCCC1=CCCCC1	none
N#C/C(=C\c1cn(CCOc2ccccc2)c2ccccc12)C(=O)NCc1ccco1	none
O=C(CC1S/C(=N/N=C/C=C/c2ccccc2)NC1=O)Nc1ccc(Cl)c(Cl)c1 (centres undefined)	Cruzain inh noDet 6.3µM
CCOc1ccc(-c2cc3nc(C4CCN(C(=O)OC(C)(C)C)CC4)c(C(=O)Nc4cccc(Cl)c4C)cn3n2)cc1	Cruzain inh noDet 7.9µM
COc1ccc(-c2noc(-c3ccccc3NC(=O)c3cc(OC)c(OC)c(OC)c3)n2)cc1	none
CCOc1ccc(CCn2c3c(c(=O)[nH]c2=O)C(NC(=O)c2ccccc2)(C(F)(F)F)C(=O)N3)cc1OCC (centres undefined)	none
O=C1CC(N(CCc2ccccc2)C(=S)Nc2cc(Cl)ccc2Cl)C(=O)N1c1c(Cl)cccc1Cl (centres undefined)	Cruzain inh noDet 13µM
CCOc1ccc(C2C(C#N)=C(N)SC(N)=C2C#N)cc1OCC	none
Cc1cc(C)c(S(=O)(=O)Nc2ccc3c(c2)CCC3)c(C)c1	none
Cc1ccc(-c2nnc(Nc3cccc(Cl)c3)c3ccccc23)cc1S(=O)(=O)N1CCOCC1	none
CC1=NN(c2ccccc2)C(=O)/C1=C/c1c(O)n(-c2ccc(F)c(Cl)c2)[nH]c1=O	Cruzain inh Det 22µM
Cc1cc(Br)c(Cl)cc1NC(=O)CN1C(=O)C2C3CC(c4ccccc4)C(C3)C2C1=O (centres undefined)	Cruzain inh noDet 12.6µM
O=C(NCCS(=O)(=O)N1CCN(c2ccccc2F)CC1)c1ccccc1C(F)(F)F	none
CC(NC(=O)C12CC3CC(CC(C3)C1)C2)C(=O)N/N=C/C1=C(N2CCOCC2)C(=C\c2cccc([N+](=O)[O-])c2)/CC1 (centres undefined)	none
Cc1ccc(-c2cc(C(=O)Nc3ccc(SC(F)F)cc3)no2)cc1F	none
O=c1[nH]c(/C(Cl)=C/c2c(F)cccc2Cl)nc2cc(Cl)ccc12	Cruzain inh noDet inconclusive
NCCc1c[nH]c2ccc(OC(=O)C(=O)O)cc12	none
CCN(CCCNC(=O)c1nn(-c2ccc(OC)c(Cl)c2)c(=O)c2c1c1ccccc1n2C)c1cccc(C)c1	none
Cc1c(C(=O)NCc2cccc(Br)c2)oc2ccc3c(c12)C(=O)CC(C)(C)O3	none
O=c1c2ccccc2nnn1CSc1nnc(-c2cccs2)n1Cc1ccccc1	none
COC(=O)c1scc(-c2ccc(C)cc2)c1S(=O)(=O)N1CCN(c2ccccc2)CC1	none
CN(C)c1ccc(C(CNS(=O)(=O)c2ccc(Cl)cc2)N2CCCC2)cc1 (centres undefined)	none
CC/C(=N/Nc1ccccc1Cl)c1cnnc(-c2ccccc2)n1	none
CC(=O)Nc1cccc(NC(=O)CSc2nccn2C2CCCC2)c1	none
CCOC(=O)/C=c1\s/c(=C\c2ccc(C)cc2)c(=O)n1CC(=O)NCc1ccco1	Cruzain inh noDet 16µM
O=C(NCCc1ccccc1)c1ccc(=O)oc1	none
COc1ccc(OC)c(S(=O)(=O)NCc2ccccc2)c1	none
